Shown are actives, neighbours in structure and some others; about 19% of the full set was active somewhere.
HT1080NT lethal: qHTS for induction of synthetic lethality in tumor cells producing 2HG: qHTS for the HT-1080-NT fibrosarcoma cell line; Potency, µM (titrated, usually from 46.1 µM), without a hit: at the highest dose activity, negative = less viability, most hits filed as cytotoxic; HT-1080-NT fibrosarcoma viability, CellTiter-Glo ATP luminescence, 48 h; actives 1.6% (n = 360,000); AID 686970, 2013;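 also: NT is the 2HG producing partner of a matched IDH1 knockdown line; 0% = DMSO-treated cells and -100% = media-only wells without cells; nearly all actives have a fitted effect of over 55% in size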
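Read-out is CellTiter-Glo luminescence after 10 minutes at room temperature, following 48 hours' compound treatment of HT-1080-NT cells (750 cells/well, RPMI, 5% FBS, 37 degrees C).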
HT1080 IDH1KD tx: qHTS for induction of synthetic lethality in tumor cells producing 2HG: qHTS for the HT-1080-IDH1KD cell line | AID 686971, 2013 | actives 2% (n = 360,000) | Potency, µM (titrated, usually from 46.1 µM), without a hit: top-dose activity, negative = toxicity, actives largely listed as cytotoxic | HT-1080 IDH1 knockdown viability, ATP luminescence, 48 h;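 also: 0% = DMSO wells and -100% = cell-free medium wells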
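Viability of IDH1-knockdown HT-1080 fibrosarcoma cells was assessed by CellTiter-Glo after 48 h at 37 °C with titrated compound; concentration-effect curves were classified by fit quality and response size.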
DT40 TDP1 no CPT: qHTS for Inhibitors of human tyrosyl-DNA phosphodiesterase 1 (TDP1): qHTS in cells in absence of CPT. DT40 Tdp1-/- hTDP1 cells, no CPT, ATP luminescence, 48 h. Potency, µM (highest dose often 46.2 µM), for the others: top-dose activity change, negative = growth inhibition, usual class: inhibitors. actives 15% (n = 420,000); also: nearly all actives have a fitted effect of over 55% in size
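Stably hTDP1-transfected Tdp1-null chicken DT40 cells were treated with library compounds minus camptothecin and grown for at least 48 hr at 37 °C, after which cellular ATP was quantified by luminescence.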
KB-V1 MDR tox: qHTS assay for MDR1-selective chemotherapeutics: Primary screen using the drug-selected MDR subline cells KB-V1. KB-V1 MDR cells viability, CellTiter-Glo, 72 h. Potency, µM (titrated, usually from 46.1 µM), actives largely listed as cytotoxic. actives 3.4% (n = 400,000); also: nearly all actives have a fitted effect of over 60% in size
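Cytotoxicity via CellTiter-Glo luminescence after 72 h compound exposure at 37 degrees C. Cells: drug-selected KB-V1 line, DMEM phenol-red free plus 10% FBS. Compounds tested at multiple concentrations; normalized data fitted to concentration-effect curves.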
TDP1 cell CPT: qHTS for Inhibitors of human tyrosyl-DNA phosphodiesterase 1 (TDP1): qHTS in cells in presence of CPT; actives 12% (n = 420,000); Potency, µM (top dose mostly 46.2 µM), for the others: top-dose activity change, negative = growth inhibition, actives largely listed as inhibitors; chicken DT40 Tdp1-/-;hTDP1 cells + 20 nM CPT, ATP luminescence, 48 h; AID 686979, 2013; also: nearly all actives have a fitted effect of over 55% in size
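Chicken DT40 Tdp1-/- cells stably complemented with human TDP1 were seeded at 400 cells/well in medium containing 20 nM camptothecin, exposed to pin-transferred compounds, and grown at 37 °C for at least 48 hr. Viability was read as ATP luminescence.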
KB-3-1 cytotox: qHTS assay for MDR1-selective chemotherapeutics: Primary screen using the parental adenocarcinoma cell KB-3-1 | KB-3-1 viability, CellTiter-Glo ATP luminescence, 72 h | Potency, µM (doses to about 46.1 µM), hits mostly cytotoxic | actives 1.4% (n = 400,000); also: nearly all actives have a fitted effect of over 60% in size
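Viability of parental KB-3-1 cells, measured by CellTiter-Glo luminescence, followed a 72 h incubation at 37 °C with pinned compounds in phenol-red-free DMEM containing 10% FBS.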
Numbers without * were called inactive; i = inactive; ? = inconclusive; . = no result given; [ ] = another dose, or the depositor's remark. Calls follow the shape of the dose curve; as a rule, active = well fitted curve in the direction sought with a large enough effect; inconclusive = small, poorly fitted or top-dose-only effect, or another doubt; inactive = no such curve, though single readings can be large; an effect the other way counts as inactive or inconclusive. Unless noted, % is scaled to controls: 0 for no effect and ±100 for the full control effect; potency is read from the fitted curve at half-maximal effect.

SMILES	HT1080NT lethal	HT1080 IDH1KD tx	DT40 TDP1 no CPT	KB-V1 MDR tox	TDP1 cell CPT	KB-3-1 cytotox
O=C(CC1Sc2ccccc2NC1=O)NNc1cccc(Cl)c1Cl (stereo not drawn)	?	?	?	20.6µM*	?	i
COc1ccc(C(=O)Nc2ccc(S(=O)(=O)Nc3cc(C)nc(C)n3)cc2)c(OC)c1	-7.3%	-4.7%	23.1µM*	i	20.6µM*	i
COc1ccc(OC)c(CCNC(=O)c2cc3c(=O)oc4ccc(C)cc4c3s2)c1	.	.	-23.7%	i	1.7%	i
CCN1C(=O)[C@@H]2[C@@H](c3ccc(SC4CCCCC4)cc3)N3CCC[C@@]3(C(=O)OC)[C@@H]2C1=O	-1.1%	7.9%	20.6µM*	i	?	?
Cc1nc2ccn(Cc3cccs3)c(=O)c2cc1C(=O)N1CCN(c2ccc(F)cc2)CC1	.	.	?	i	?	i
CC(C)CNc1nnnc2c1sc1nc(N3CCOCC3)c3c(c12)CC(C)(C)SC3	-1.3%	-1.4%	?	?	29.1µM*	?
COc1ccc(Cl)cc1NC(=O)c1cc2ccc3ccc(C)[nH]c3c2n1	.	.	23.1µM*	?	?	i
COCn1cnc(-c2ccccc2)c1-c1ccccc1	2.4%	-0.5%	?	i	-24.6%	i
O=C(CN1C(=O)C2CCCCN2c2ccc(C(=O)N3CCCC3)cc21)NCc1ccccc1 (stereo not drawn)	.	.	?	i	-29.2%	i
CCc1ccc(N2CCn3c2nc2c3c(=O)n(C/C=C/c3ccccc3)c(=O)n2C)cc1	.	.	0.7%	.	-0.7%	.
COc1ccc(C(=O)N2CCC(C)(C(=O)NS(=O)(=O)C3CC3)C2)cc1 (stereo not drawn)	?	28.3%	-1.0%	i	-0.5%	i
CCCS(=O)(=O)NCc1c(C)ncc2c1CCN(C(=O)/C=C/c1ccc(F)cc1F)C2	.	.	-23.6%	.	-2.6%[9.04 µM]	.
Cc1ccc(S(=O)(=O)n2cc(C=O)c3ccccc32)cc1	16.4µM*	23.1µM*	?	i	?	i
CC(C)(C)c1ccc(C(O)CCCN2CCC(C(O)(c3ccccc3)c3ccccc3)CC2)cc1 (stereo not drawn)	-12.7%	-19.1%	4.61µM*	i	5.8µM*	i
O=C(COC(=O)c1ccccc1Oc1ccccc1)Nc1ccc(Br)cc1	12.5%	13.3%	-21.5%	.	1.1%	.
CCN1CCN(C(=O)/C=C/c2ccc(C)o2)CC1	14.8%	8.3%	6.1%	?	11.4%	i
C=CCN(CC=C)c1ncnc2[nH]ncc12	3.5%	3.5%	?	i	?	i
C=Cc1ccc(Cn2nc(-c3ccc(C)cc3)ccc2=O)cc1	-21.9%	-18.1%	?	i	?	i
N#Cc1cccc(-c2csc(C(O)c3ccc(F)cc3)n2)c1 (stereo not drawn)	-6.4%	-9.0%	?	i	-30.7%	i
OC(CNCCc1ccc(Cl)cc1)COc1ccc2ccccc2c1 (stereo not drawn)	?	?	?	i	?	i
CCOC(=O)c1c(C)c(-c2ccccc2)n(CC(=O)Nc2cccc(F)c2)c1C	.	.	?	i	5.0%	i
COc1cccc(C2=NN(C(=O)c3cccs3)C(O)(C(F)(F)F)C2)c1 (stereo not drawn)	?	?	18.4µM*	?	?	i
O=C(CCC(=O)N1Cc2ccccc2Oc2ncccc21)Nc1ccc(Cl)cc1	.	.	?	i	?	i
